Results taken from PubChem BioAssay (NCATS).
Inconclusive results are not listed. Unmarked numbers belong to inactive results. Calls come from the whole dose curve; as a rule, active = well fitted curve in the direction sought with a large enough effect; inconclusive = small, poorly fitted or top-dose-only effect, or another doubt; inactive = no such curve, though single readings can be large or run the other way.

Target: Metallo-beta-lactamase type 2 (Klebsiella pneumoniae) (UniProt C7C422)
Experiment: qHTS to identify inhibitors of the New Delhi Metallo-beta-lactamase (NDM): assay validation screen against the NCATS LOPAC Collection (AID 1794843);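 note: nitrocefin turnover by NDM-1 measured as 485 nm absorbance at plateau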
Conditions: NDM-1 enzyme, nitrocefin hydrolysis, absorbance 485 nm; series mostly up to 38.4 µM; activity change, negative = inhibition: at the top concentration
Method in brief: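 NDM-1 at 2 nM final in 50 mM HEPES pH 7.0, 1 uM ZnSO4, 0.01% Tween20, preincubated with LOPAC compounds pinned in DMSO; 50 uM nitrocefin (stock) added. Hydrolysis read as absorbance at 485 nm in the plateau phase.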
% is set by controls: 0 for no effect and ±100 for the full control effect.

Chain of Metallo-beta-lactamase type 2 (Klebsiella pneumoniae) (C7C422 whole entry, looked up): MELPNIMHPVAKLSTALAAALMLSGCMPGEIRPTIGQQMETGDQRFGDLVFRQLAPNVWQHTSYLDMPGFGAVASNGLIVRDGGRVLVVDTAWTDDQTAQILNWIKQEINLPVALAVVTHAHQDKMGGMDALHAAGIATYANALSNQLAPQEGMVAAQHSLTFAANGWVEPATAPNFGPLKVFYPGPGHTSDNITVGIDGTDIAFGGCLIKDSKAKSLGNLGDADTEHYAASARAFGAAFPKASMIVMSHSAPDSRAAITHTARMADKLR

Structure (SMILES) | activity change, negative = inhibition [%]
NC(=O)C(=O)O | 1.91
O=C(c1ccc(OCCCc2cnc[nH]2)cc1)C1CC1 | 4
Cc1cc2c(cc1Cl)N(C(=O)Nc1ccc(Oc3cccnc3C)nc1)CC2 | 0.198
NS(=O)(=O)c1ccc(-n2nc(C(F)(F)F)cc2-c2ccc(Cl)cc2)cc1 | -7.67
CC(C)c1cccc(C(C)C)c1N1C(=O)c2ccc(O)cc2C1=O | 0.838
CC(=O)/C=C1\C(=O)N(C)c2ccccc21 | 0.356
COc1ccc(C(=O)/C(Cc2cc(OC)c(OC)c(OC)c2)=C(\C(=O)O)c2ccc3c(c2)OCO3)cc1 | -7.18
COc1cc(C(O)CO)ccc1OS(=O)(=O)O (configuration not stated) | -7.02
C[N+]1(C)CCC(OC(=O)C(c2ccccc2)c2ccccc2)CC1 | 2.92
CO/N=C(\C(=O)N[C@@H]1C(=O)N2C(C(=O)O)=C(COC(C)=O)CS[C@H]12)c1csc(N)n1 | -2.07
Clc1ccc(N2CCN(Cc3c[nH]c4ncccc34)CC2)cc1 | -1.85
COc1ccccc1CN[C@@H]1CCCN[C@@H]1c1ccccc1 | 0.578
N#C/C(=C\c1ccc(-c2cc(Cl)ccc2Cl)o1)C(=O)Nc1cccc2ncccc12 | 1.08
CN1[C@@H](CC(=O)c2ccccc2)CCC[C@H]1C[C@H](O)c1ccccc1 | 2.82
COc1ccc(/C=C/c2nc(NCCCN(C)C)c3ccccc3n2)cc1 | 0.792
Cn1c(=O)c(-c2c(Cl)cccc2Cl)cc2cnc(Nc3ccc(N4CCOCC4)cc3)nc21 | -8.4
O=[N+]([O-])c1ccc(CSc2ncnc3c2ncn3[C@@H]2O[C@H](CO)[C@@H](O)[C@H]2O)cc1 | -3.8
